Test results from PubChem BioAssay.
Active and inactive are the calls of the source.

Columns and labels:
Albumin (Bos taurus) = Albumin (Bos taurus) (UniProt P02769); assay: bovine serum albumin binders on microarray, profiling panel, artefact control for SMM control protein annotation, biochemical, small-molecule microarray, Alexa647 label, 635/667 nm fluorescence (AID 1118); settings: BSA-A647 binding, fluorescence 635 nm, higher = more signal;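 also: score merges 667 nm emission intensity and signal-to-noise per printed compound spot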
[1] = small-molecule microarray binders of probe aXIP, primary screen, biochemical, NeuroSMM set, 635/667 nm fluorescence (AID 1119); settings: higher = more signal, called active from +8 up or from −8 down;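 also: probe is the protein aXip251-270 applied at 1 µg/mL to compound-printed slides; binding of probe to printed compounds measured as 667 nm fluorescence plus signal to noise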
[2] = small-molecule binders of probe aNOTCH3, primary screen, biochemical, small-molecule microarray, 635/667 nm fluorescence (AID 1120); settings: higher = more signal;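 also: probe is a biotin-tagged antibody raised against NOTCH3 rather than NOTCH3 protein; score merges spot fluorescence near 667 nm with spot signal to noise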
[3] = small-molecule binders of probe aNOTCH2, primary screen, biochemical, small-molecule microarray, 635/667 nm fluorescence (AID 1121); settings: higher = more signal;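 also: score merges feature fluorescence read at 667 nm with its signal to noise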
[4] = biological target: Carbonic anhydrase 2 (Homo sapiens) (UniProt P00918); assay: CAII small-molecule binders, profiling panel, biochemical, small-molecule microarray, Alexa647-labelled CAII (AID 1122); settings: CAII-A647 binding fluorescence, higher = more signal
[5] = COS7 lysate on small-molecule microarray, probe aHis, 635 nm (AID 1123); settings: COS7 cell lysate, fluorescence, higher = more signal;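 also: z-score combines 667nm fluorescence intensity with signal-to-noise per printed compound spot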
[6] = compound binding in COS7 lysate, probe aLAP1, primary screen, cell lysate, small-molecule microarray (AID 1124); settings: probe aLAP1, fluorescence, higher = more signal;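 also: lysate comes from COS7 cells expressing LAP1 and is applied at 0.3 µg/mL; score merges spot fluorescence near 667 nm with signal-to-noise over triplicate slides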
Sam68 (KHDRBS1) = assay: Sam68 small-molecule binders, primary screen, biochemical, small-molecule microarray, 635 nm fluorescence (AID 1125); settings: small-molecule microarray binding, higher = more signal;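 also: score merges 667 nm channel intensity with signal to noise over triplicate slides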
[7] = test system: Chordin-like protein 2 (CHRDL2); assay: CHRDL2 small-molecule binders, primary screen, biochemical, small-molecule microarray, 635 nm fluorescence (AID 1126); settings: small-molecule microarray binding, fluorescence 635 nm; higher = more signal;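 also: printed compound slides probed with Chrdl2 protein at 4 µg/mL for 1 h at 4 C; score merges 667 nm emission intensity with signal to noise over three replicate slides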
[8] = biological target: Concanavalin-A (Canavalia ensiformis) (UniProt P02866); assay: ConA small-molecule binders, primary screen, artefact control for SMM control protein annotation, biochemical, small-molecule microarray, Alexa647 label, 635 nm (AID 1127); settings: ConA-A647 binding fluorescence, higher = more signal;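 also: z combines 667 nm emission intensity with signal-to-noise across three replicate slides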
Sequence of Concanavalin-A (Canavalia ensiformis) (P02866 whole entry, looked up): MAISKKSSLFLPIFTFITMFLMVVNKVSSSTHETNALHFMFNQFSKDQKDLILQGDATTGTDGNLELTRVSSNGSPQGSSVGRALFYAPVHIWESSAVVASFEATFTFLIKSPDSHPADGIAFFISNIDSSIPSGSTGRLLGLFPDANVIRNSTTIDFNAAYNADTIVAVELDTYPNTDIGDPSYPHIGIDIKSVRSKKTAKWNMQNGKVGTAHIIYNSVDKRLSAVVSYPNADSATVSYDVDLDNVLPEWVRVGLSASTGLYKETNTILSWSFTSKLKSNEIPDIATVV

Sequence of Albumin (Bos taurus) (P02769 whole entry, looked up): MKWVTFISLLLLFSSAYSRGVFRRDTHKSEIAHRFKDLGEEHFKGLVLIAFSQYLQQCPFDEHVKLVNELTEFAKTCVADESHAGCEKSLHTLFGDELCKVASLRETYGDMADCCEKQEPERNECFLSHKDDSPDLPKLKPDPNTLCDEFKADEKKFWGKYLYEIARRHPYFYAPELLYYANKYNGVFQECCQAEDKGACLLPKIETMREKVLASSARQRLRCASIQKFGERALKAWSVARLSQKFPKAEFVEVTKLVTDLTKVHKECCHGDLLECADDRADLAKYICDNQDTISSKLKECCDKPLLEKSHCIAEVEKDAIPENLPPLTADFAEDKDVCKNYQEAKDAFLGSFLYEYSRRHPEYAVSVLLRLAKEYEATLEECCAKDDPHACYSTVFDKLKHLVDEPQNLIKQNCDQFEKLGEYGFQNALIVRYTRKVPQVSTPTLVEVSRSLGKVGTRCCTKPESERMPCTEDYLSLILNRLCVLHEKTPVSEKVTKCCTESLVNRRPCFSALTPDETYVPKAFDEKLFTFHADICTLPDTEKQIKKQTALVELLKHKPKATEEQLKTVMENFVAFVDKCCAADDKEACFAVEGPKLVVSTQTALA

Row | SMILES | composite z-score (Albumin (Bos taurus)) | composite Z-score [1] | composite z-score [2] | composite z-score [3] | composite z-score [4] | composite z-score [5] | composite z-score [6] | composite z-score (Sam68 (KHDRBS1)) | composite z-score [7] | composite z-score [8]
1 | COc1cc(NN2C(C(O)C3CCCCC3)C=CC3C(=O)N(c4ccccc4)C(=O)C32)cc(OC)c1OC (stereo not given) | 1.07 | 1.13 (inactive) | 0.0205 | 0.0888 | 0.712 | 2.65 | 0.605 | 1.3 | -1.5 | 1.11
2 | CCOC(=O)C[C@H]1[C@H](OC(=O)c2cc3ccccc3oc2=O)[C@@H](NC(=O)c2ccc3ccccc3c2)c2cc(OCCCO)ccc2N1C(=O)Cc1ccc(OC)cc1 | 0.684 | -0.0384 (inactive) | -0.0377 | -0.0131 | 0.265 | 1.69 | 0.241 | 0.692 | 0.453 | 0.69
3 | Cc1ccc(S[C@]2(C(=O)NC(C)C)CC(=O)N(Cc3ccccc3Cl)[C@@H]2c2ccc(CO)cc2)cc1 | 0.29 | 0.0728 (inactive) | -0.294 | -0.146 | 0.717 | 0.634 | 0.542 | -1.21 | -1.85 | -0.744
4 | [N-]=[N+]=NCc1ccccc1[C@@H]1OC(c2ccc(OCCCO)cc2)=N[C@]1(Cc1ccccc1)C(=O)NCCN1CCOCC1 | 0.501 | -0.016 (inactive) | 0.369 | 0.128 | 0.676 | 1.98 | 0.994 | 1.18 | 0.325 | 1.12
5 | Cc1ccc(N2C(=O)c3ccccc3[C@](C)(C(=O)NCc3ccccc3)[C@@H]2c2ccc(CO)cc2)nc1 | -0.377 | -0.446 (inactive) | 0.0311 | 0.0611 | 0.764 | 0.688 | 0.656 | -0.316 | 0.408 | 0.0943
6 | CN1C(=O)C2C(C1=O)C1C=C(CCCO)C2C(C2CC2)N1Cc1cc2c(cc1Br)OCO2 (stereo not given) | 0.984 | 1.32 (inactive) | 0.201 | -0.0097 | 0.756 | 2.63 | 1.25 | 1.18 | 0.0995 | 0.738
7 | O=C(O)[C@@H]1C[C@@H]2C(=O)N3CCC[C@H]3C(=O)N2[C@@H]1c1cccc(OCCO)c1 | 0.778 | 2.44 (inactive) | 1.56 | 1.07 | 0.849 | 4.04 | 1.04 | 1.33 | 1.11 | 1.24
8 | COCCCNC(=O)[C@@]1(c2ccc([N+](=O)[O-])cc2)CC(=O)N(CC23CC4CC(CC(C4)C2)C3)[C@@H]1c1ccc(CO)cc1I | 0.0824 | 0.197 (inactive) | -0.0751 | -0.0561 | 0.126 | 1.61 | 0.159 | 0.745 | -0.348 | 0.905
9 | C#C[C@@H](CC)O[Si](C#CCCCC#N)(C(C)C)C(C)C | 0.202 | -0.608 (inactive) | -0.0391 | -0.174 | 0.797 | 1.59 | -0.252 | 0.441 | 0.106 | -0.193
10 | COc1ccc(C#Cc2ccc3c(c2)[C@]2(C(=O)N3)[C@H](C(=O)N3CCCCCCC3)[C@H]3C(=O)O[C@H](c4ccccc4)[C@H](c4ccccc4)N3[C@@H]2c2ccc(O)cc2)cc1 | 0.796 | 4.74 (inactive) | 0.888 | 0.0488 | 0.594 | 2.9 | 1.25 | 1.3 | 0.573 | 0.977
11 | C[C@@]12COC[C@]13C=C(Br)[C@H](C2)[C@@]1(CO1)C3=O | -0.717 | 0.112 (inactive) | -0.315 | -0.124 | -0.643 | -0.47 | 0 | -1.91 | -0.211 | -0.858
